The supplement of paper PMC9694430

Key:
Assay in all cases: thermal shift delta Tm vs DMSO control; higher = stronger stabilization (binding)
Conditions in all cases: 12.5 µM; protein concentration 2 µM
[1] = tested on: LOC_OS04G57630-cb004
Procedure, shortened: (§1)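 Heating from 25°C to 95°C at 0.05°C/s, fluorescence was recorded for 19.5 μl wells of 2 μM E. coli-expressed, purified rice kinase domain in 100 mM potassium phosphate pH 7.5, 150 mM NaCl, 10% glycerol and 5 × SYPRO Orange with compound in DMSO. Boltzmann fits gave melting temperatures for this differential scanning fluorimetry assay. The shift reported is the mean of three replicates against the DMSO-only protein.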

[2] = tested on: LOC_OS05G07850-cb002
Procedure, shortened: as §1

[3] = tested on: LOC_OS05G16824-cb004
Procedure, shortened: as §1

[4] = tested on: LOC_OS05G28520-cb001
Procedure, shortened: as §1

[5] = tested on: LOC_OS05G30820-cb001
Procedure, shortened: as §1

[6] = tested on: LOC_OS05G43570-cb004
Procedure, shortened: as §1

[7] = tested on: LOC_OS06G16330-cb003
Chain of LOC_OS06G16330-cb003 (as listed by the source): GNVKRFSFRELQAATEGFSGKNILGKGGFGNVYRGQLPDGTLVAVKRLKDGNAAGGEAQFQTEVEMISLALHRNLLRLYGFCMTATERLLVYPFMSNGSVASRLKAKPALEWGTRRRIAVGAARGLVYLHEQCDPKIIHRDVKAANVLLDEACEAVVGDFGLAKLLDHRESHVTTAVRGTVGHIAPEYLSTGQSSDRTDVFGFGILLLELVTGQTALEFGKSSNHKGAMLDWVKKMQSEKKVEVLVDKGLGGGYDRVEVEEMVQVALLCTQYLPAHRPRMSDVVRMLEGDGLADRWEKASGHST
Procedure, shortened: as §1

[8] = tested on: T1, LOC_OS06G22820-cb001
T1 sequence (whole entry): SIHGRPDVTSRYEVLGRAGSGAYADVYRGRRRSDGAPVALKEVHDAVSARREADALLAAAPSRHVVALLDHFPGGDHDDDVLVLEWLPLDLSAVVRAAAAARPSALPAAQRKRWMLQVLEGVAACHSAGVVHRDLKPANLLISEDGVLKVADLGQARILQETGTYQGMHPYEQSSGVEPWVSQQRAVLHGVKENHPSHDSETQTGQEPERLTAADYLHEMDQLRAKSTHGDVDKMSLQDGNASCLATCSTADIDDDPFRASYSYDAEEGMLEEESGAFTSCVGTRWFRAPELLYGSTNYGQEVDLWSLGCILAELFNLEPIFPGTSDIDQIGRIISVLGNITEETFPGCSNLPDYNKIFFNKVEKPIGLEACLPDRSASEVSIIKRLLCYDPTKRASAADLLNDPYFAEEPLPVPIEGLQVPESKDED
Procedure, shortened: as §1

[9] = tested on: LOC_OS07G06570-cb004
Procedure, shortened: as §1

[10] = tested on: LOC_OS07G07230-cb001
Procedure, shortened: as §1
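Note: purified Escherichia coli-expressed rice kinase domain construct.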

SMILES | thermal shift delta Tm [1] [°C] | thermal shift delta Tm [2] [°C] | thermal shift delta Tm [3] [°C] | thermal shift delta Tm [4] [°C] | thermal shift delta Tm [5] [°C] | thermal shift delta Tm [6] [°C] | thermal shift delta Tm [7] [°C] | thermal shift delta Tm [8] [°C] | thermal shift delta Tm [9] [°C] | thermal shift delta Tm [10] [°C]
CN(C)C/C=C/C(=O)Nc1ccc(C(=O)Nc2cccc(Nc3ncc(Cl)c(-c4c[nH]c5ccccc45)n3)c2)cc1 | 2.1 | 11.2 | 11.9 | 4.57 | 5.85 | 1.59 | 11.2 | 0.86 | 1.53 | 0.68
COc1ccc(CNC(=O)Nc2ncc([N+](=O)[O-])s2)cc1 | -0.18 | -0.24 | 0.88 | 1.04 | 0.63 | 0.59 | 0.38 | 0.52 | 0.68 | 0.25
N#CC[C@H](C1CCCC1)n1cc(-c2ncnc3[nH]ccc23)cn1 | 0.1 | 6.97 | 1.27 | 0.17 | 0.76 | 1.05 | 3.75 | 0.57 | 1.16 | -0.53
CNC(=O)c1cc(Oc2ccc3nc(N[C@@H]4CCCC[C@H]4O)sc3c2)ccn1 | 0.41 | 0.33 | 2.01 | 0.77 | 0.47 | 0.57 | 0.27 | 0.57 | 0.18 | 0
C=CC(=O)Nc1cc(Nc2nccc(-c3c[nH]c4ccccc34)n2)c(OC)cc1N(C)CCN(C)C | 0.51 | 11 | -1.05 | 0.61 | 0.72 | 0.75 | 6.67 | 0.58 | 1.6 | 0.9
O=c1sn(-c2cccc3ccccc23)c(=O)n1Cc1ccccc1 [Tideglusib] | -0.25 | -3.79 | -13.5 | 0.99 | 0.39 | 0.01 | 0.99 | 0.6 | 1 | 0.27
O=C1NC(=O)/C(=C/c2cccc(C(F)(F)F)c2)S1 | 0.39 | 1.33 | -0.21 | 0.59 | 0.46 | 0.27 | 0.26 | 0.44 | 0.68 | 0.58
Cc1cc(Nc2cc(CN3CCOCC3)c3nc(C)c(Cc4ccc(Cl)cc4F)n3n2)n[nH]1 | 1.33 | 11.1 | 6.97 | 1.47 | 1.14 | 0.39 | 9.97 | -0.03 | 0.22 | -0.28
Cc1cc(Nc2cc(N3CCN(C)CC3)nc(/C=C/c3ccccc3)n2)n[nH]1 | 3.73 | 11.7 | 11.2 | 7.06 | 1.8 | 0.82 | 5.06 | 0.17 | 1.23 | 0.9
O=C(Nc1cccnc1)c1cc(-c2ccnc(F)c2)ccc1OCc1ccccc1 | 0.47 | 4.72 | 1.19 | 0.34 | 0.36 | -0.18 | -0.02 | 0.4 | 0.99 | 0.03
COc1ccc(COc2cc3oc(=O)c4cc(C(C)O)ccc4c3cc2OC)cc1 (stereo not given) [Palomid 529 (P529)] | 0.55 | 0.39 | -3.05 | 0.84 | 0.78 | 0.66 | 0.23 | 0.68 | 0.97 | 0.03
CCS(=O)(=O)N1CC(CC#N)(n2cc(-c3ncnc4[nH]ccc34)cn2)C1 | -0.03 | 4.2 | -0.69 | 0.54 | 0.72 | 0.88 | 2.6 | 0.77 | 1.1 | 0.82
COc1cc(N2CCC(N3CCN(C)CC3)CC2)ccc1Nc1ncnc(Nc2ccccc2S(=O)(=O)C(C)C)n1 | -0.16 | 9.97 | -1.84 | 0.49 | 0.53 | 0.45 | 2.65 | 0.91 | 1.77 | 0.45
Cc1cc(Nc2cc(N)ncn2)c(=O)n2c1C(=O)NC21CCCCC1 | 0.21 | 5.64 | 1.99 | -0.15 | 0.03 | 0.05 | 0.4 | 0.25 | 0.6 | 0.71
Nc1nc(N)c(N=O)c(OCC2CCCCC2)n1 | 0.27 | 8.06 | 1.8 | 0.61 | 0.8 | 0.23 | 2.17 | 0.95 | 1.43 | -0.02
FC(F)(F)c1ccc(Nc2nc3ccc(Oc4ccnc(-c5ncc(C(F)(F)F)[nH]5)c4)cc3[nH]2)cc1 [Raf265 derivative] | 1.36 | 0.46 | 7.37 | 1.01 | 0.29 | 1.6 | 1.16 | 0.73 | 1.65 | 0.27
CONC(=O)c1ccccc1Nc1cc(Nc2cc(C)nn2C(C)C)ncc1Cl | 0.41 | 5.58 | 8.82 | 0.25 | 0.17 | 0.39 | 6.46 | 0.47 | 1.77 | 0.55
CCOC(=O)c1cnc2ccc(-c3cncc(NS(=O)(=O)c4ccccc4)c3)cn12 | 0.28 | 3.75 | 1.63 | 0.65 | 0.47 | 0.51 | 2.32 | 0.38 | 0.45 | 0.1
Cc1cc(Nc2ncnc3ccc(NC4=NC(C)(C)CO4)cc23)ccc1Oc1ccn2ncnc2c1 [Irbinitinib (ARRY-380, ONT-380)] | 0.3 | 0.8 | -0.96 | 0.07 | 0.07 | 0.33 | -0.51 | 0.49 | 1.27 | 0.02
